Screening results deposited in PubChem BioAssay by several laboratories.
Dyrk1A ADPGlo: Dyrk1A (rat) kinase inhibition. ADP-Glo luminescence, NFATc1 peptide. inhibition, % at 12.5 µM. hit rate 0.43% among 310,000; in the data active = inhibition above about 50%
aDG glyco act: increases alpha dystroglycan glycosylation; Pro5-aDG cells, alpha-DG glycosylation AlphaScreen (IIH6); 0% Pro5, 100% B10-LARGE cell signal; activation, % at 10 µM; hit rate 0.22% among 360,000;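 active = activation of at least 8% versus controls, or a plate z-score of at least 8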;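 note: Pro5 are CHO cells carrying HIG-tagged alpha-DG that lacks glycosylation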
NPR2 activator: GC-B (human) receptor activation | activation, % at 10 µM | hit rate 0.11% among 370,000 | HEK293-GC-B cells, CNP EC30, cGMP TR-FRET; 0% at EC30 CNP, 100% saturating CNP | AID 1920062;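 active = activation at 10 µM reaching about 35% in either raw or pattern-adjusted values, limit read from the data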
Target sequence (P20594 whole entry, looked up): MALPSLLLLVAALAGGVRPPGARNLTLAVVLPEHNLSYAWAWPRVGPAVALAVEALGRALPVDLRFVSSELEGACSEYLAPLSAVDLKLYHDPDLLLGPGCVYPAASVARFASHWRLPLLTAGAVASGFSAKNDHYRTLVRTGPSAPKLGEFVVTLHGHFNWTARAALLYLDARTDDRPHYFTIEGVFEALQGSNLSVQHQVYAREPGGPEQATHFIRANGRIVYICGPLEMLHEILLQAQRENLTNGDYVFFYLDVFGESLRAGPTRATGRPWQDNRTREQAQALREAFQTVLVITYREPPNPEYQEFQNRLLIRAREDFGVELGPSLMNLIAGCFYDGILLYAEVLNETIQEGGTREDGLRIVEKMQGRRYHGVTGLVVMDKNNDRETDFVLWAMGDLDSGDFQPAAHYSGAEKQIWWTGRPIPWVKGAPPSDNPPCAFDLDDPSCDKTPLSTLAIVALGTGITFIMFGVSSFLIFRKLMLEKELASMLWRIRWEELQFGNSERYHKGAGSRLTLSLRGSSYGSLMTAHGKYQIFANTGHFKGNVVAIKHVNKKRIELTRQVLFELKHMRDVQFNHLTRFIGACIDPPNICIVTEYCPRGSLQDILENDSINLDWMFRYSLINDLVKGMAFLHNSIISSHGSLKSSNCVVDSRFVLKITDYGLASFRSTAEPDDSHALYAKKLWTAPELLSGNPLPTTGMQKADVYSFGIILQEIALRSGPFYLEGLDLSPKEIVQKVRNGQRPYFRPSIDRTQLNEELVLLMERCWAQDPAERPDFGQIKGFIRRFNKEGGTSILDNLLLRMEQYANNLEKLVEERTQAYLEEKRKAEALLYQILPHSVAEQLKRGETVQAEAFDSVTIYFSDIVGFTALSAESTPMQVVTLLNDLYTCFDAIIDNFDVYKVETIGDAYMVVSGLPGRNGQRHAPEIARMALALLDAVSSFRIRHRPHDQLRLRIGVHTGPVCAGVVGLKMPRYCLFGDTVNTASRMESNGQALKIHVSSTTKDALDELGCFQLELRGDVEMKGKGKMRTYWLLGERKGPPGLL
HSF1 inhib: HSF1 inhibition; AID 2098; hit rate 0.77% among 300,000; activity change, negative = inhibition, % at 7.5 µM (by protocol); NIH3T3-HGL HSE-luciferase, MG132-induced, luminescence 8 h; hits give low values;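 active = more than half of replicate wells show activity change below -50%, luminescence cut by over half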;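 note: luciferase reports HSF-1 transcriptional activity via heat shock element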
HSF-1 act: increases HSF-1 driven luciferase reporter signal. activation, % at 9 µM. NIH3T3-HGL HSF-1 luciferase reporter, MG132, 8 h; 100% = twice DMSO control signal. hit rate 1.7% among 300,000;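 active = mean replicate activation of at least 50% with a set share of replicates each reaching 50%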
NPR1 activator: GC-A (human) enzyme activation | HEK293 GC-A cells, cGMP TR-FRET, EC30 ANP; 0% at EC30 ANP, 100% saturating ANP | activation, % at 10 µM | hit rate 0.14% among 370,000 | AID 1671463; in the data active = activation above about 40%
Hits are given with their value; – = inactive; · = no result shown. An excerpt weighted towards active compounds, which were near 2.5% of everything screened.

SMILES	Dyrk1A ADPGlo	aDG glyco act	NPR2 activator	HSF1 inhib	HSF-1 act	NPR1 activator
COc1ccccc1CN1CC(C(=O)NCCc2ncccc2C)CCC1=O (stereo unspecified)	·	–	–	–	79.0	–
Cc1ccccc1SCC(=O)OCC(=O)Nc1sccc1C(N)=O	–	–	–	–	–	–
COc1ccccc1CN(C)C(=O)c1ccc(COc2ccccc2)cc1	–	–	–	–	–	–
Cc1cc(N)n(-c2ccc(C(=O)O)cc2)n1	–	–	–	-67.0	–	–
CCn1cnc2c1c(=O)n(CC(=O)NCc1ccccc1)c(=O)n2Cc1ccccc1	–	–	–	–	–	–
Cc1ccc(C(=O)O)cc1-n1c(=O)n(Cc2ccccc2)c(=O)c2[nH]cnc21	–	–	–	–	–	–
Cc1ccc2oc(=O)cc(CN3CCC(C)CC3)c2c1	–	–	–	–	–	–
Cc1ccc(C)c(S(=O)(=O)N2CCCC2CNC(=O)C(=O)NCCc2ccco2)c1 (stereo unspecified)	–	–	–	–	–	–
CCN(CC)CCN1C(=O)c2oc3ccccc3c(=O)c2C1c1ccc(C)cc1 (stereo unspecified)	–	–	–	–	–	–
COc1ccc(-c2cc(C(=O)N3CCOCC3)no2)cc1	–	–	–	–	–	–
O=C(N/N=C/c1ccc([N+](=O)[O-])s1)c1ccncc1	–	12	·	–	61	·
Clc1cccc(/C=N/Nc2nnc(Cl)c3ccccc23)c1	–	–	–	–	57	–
CCOc1ccc(NC(=O)c2ccccc2O)cc1	–	–	–	–	102	–
N/C(=N\OC(=O)c1cccs1)c1ccc(Cl)cc1	·	–	–	–	59.5	–
COc1ccc(OC)c(-n2c(SCC(=O)Nc3cccc(S(N)(=O)=O)c3)nc3ccccc3c2=O)c1	–	–	37	–	–	–
O=C(Cn1nnc(-c2ccccc2)n1)OC1CCOC1=O (stereo unspecified)	–	–	–	–	–	53.8
CC(C)c1onc(C(=O)NCCc2ccccc2)c1[N+](=O)[O-]	–	–	–	–	61	–
C=CC[C@@H](CC(=O)OC(C)(C)C)C(=O)OC[C@@H]1CCCN1C(=O)[C@H](CC=C)CC(=O)NCCO	–	–	–	·	·	–
Cc1cc(C)c2c(=O)cc(C(F)F)oc2c1	–	–	–	–	–	–
CC(=O)Oc1c(C)cc(Cl)cc1C(=O)Nc1ccc([N+](=O)[O-])cc1Cl	–	–	–	–	56	–
CCN1CCN(Cc2ccc(NC(=O)c3ccc(C)c(NC(=O)c4cccc5[nH]ccc45)c3)cc2C(F)(F)F)CC1	–	–	–	-55	–	–
Cc1cccc(N2CCN(Cc3nc(-c4ccccc4Cl)oc3C)CC2)n1	–	–	–	-60	–	–
CCC(NC(=S)NCc1ccccc1)C(=O)O (stereo unspecified)	–	–	·	-60	–	·
COc1cc(SC)ccc1C(=O)NCCOc1ccc(F)cc1	–	–	–	–	68	–
O=C(CCCN1CCOCC1)c1ccc2c(c1)OCCO2	–	–	–	–	–	–
SMILES	Dyrk1A ADPGlo	aDG glyco act	NPR2 activator	HSF1 inhib	HSF-1 act	NPR1 activator
CN(C)c1ccc(C2NC(=O)c3ccccc3N2)cc1 (stereo unspecified)	–	–	–	–	78	–
Cc1nn(CC(=O)Nc2ccc3c(c2)nc(CCN2CCCCC2)n3C)c(=O)c2ccccc12	–	–	–	–	53	–
COc1cc2c3c(c1OC)C1(C=CC(=O)C=C1)CC3N(C(=O)CCC(=O)O)CC2 (stereo unspecified)	–	–	–	–	–	–
O=C(O)c1ccc(NC2=C/C(=N/S(=O)(=O)c3ccccc3)c3ccccc3C2=O)cc1	80	–	–	·	·	–
O=C(CCN1CCOCC1)c1ccc2c(c1)OCCO2	–	–	–	–	–	–
CN(C)C=NC(=O)c1cc(C(=O)c2ccc(C(C)(C)C)cc2)c[nH]1	–	–	–	–	50.4	–
CC1CCCN(C(=O)C23CCC(C)(C(=O)C2)C3(C)C)C1 (stereo unspecified)	–	–	–	–	–	–
COc1ccc(Br)cc1C(=O)NC(=S)Nc1ccc(CN2CCOCC2)cc1	–	–	–	–	–	–
O=C(c1ccccc1)c1cc2ccccc2o1	–	–	–	–	54	–
O=C(N/N=C/c1ccc(O)c(O)c1)c1ccc(-n2cnnn2)cc1	–	–	–	·	·	–
CN(C)S(=O)(=O)c1ccc(N2CCCC2)c(C(=O)Nc2ccccc2Br)c1	–	–	–	–	–	–
CC(C)=CCN1CCN(Cc2ccc(C#CC(C)(C)O)s2)CC1CCO (stereo unspecified)	–	–	–	–	–	–
CCOC(=O)c1ccccc1NC(=O)COC(=O)c1ccc(OCC(=O)N2CCOCC2)c(OCC)c1	–	–	35	·	·	–
O=C(O)c1cc(NN=Nc2ccc(Br)cc2)cc([N+](=O)[O-])c1	·	–	–	–	–	43
CCCCCn1c(CN2CCN(C(=O)c3ccco3)CC2)nc2c1c(=O)n(C)c(=O)n2C	–	–	–	–	–	–
Cc1ccc(CSC2=Nc3ccccc3C3=NC(=O)CN23)cc1	–	–	–	–	–	–
CS(=O)(=O)N(CC(=O)NCC1CCCO1)c1cc(Cl)ccc1Cl (stereo unspecified)	–	–	–	–	54	–
COc1cccc(C(O)c2nc(-c3ccccc3)cs2)c1 (stereo unspecified)	·	–	–	·	·	–
COC1=C(OC)C(=O)C(Sc2ccc3ccccc3c2)=CC1=O	–	–	–	·	·	40
Cc1cc(C)c(C#N)c(Sc2nc(C)c([N+](=O)[O-])c(C)c2C#N)n1	·	–	–	·	·	–
CCc1nnc(NC(=O)C2CCCN(c3nc4ccccc4s3)C2)s1 (stereo unspecified)	–	–	–	–	–	–
CC(C)N(Cc1cc2ccccc2[nH]c1=O)C(=O)c1cccc([N+](=O)[O-])c1	–	–	–	–	–	–
Nc1nc(Br)c2c(F)cccc2c1-c1ccc(F)cc1	–	–	–	–	–	–
CCOC(=O)c1ccc(NC(=S)NC(=O)C2CCCC2)cc1	–	–	–	-74	–	–
Cc1ccc(NC(=O)c2ccccn2)c(Br)c1	–	–	–	–	58	–
SMILES	Dyrk1A ADPGlo	aDG glyco act	NPR2 activator	HSF1 inhib	HSF-1 act	NPR1 activator
COc1ccc(C2C3=C(CCCC3=O)N(CC(=O)O)C3=C2C(=O)CCC3)cc1Cl	–	–	–	–	77	–
COC(=O)/C(=C\c1cc(OC)c(OC)c(OC)c1)c1nc2ccccc2[nH]1	–	–	–	–	–	–
COc1cc([N+](=O)[O-])cc(/C=N/N(CCC#N)C(C)=O)c1O	–	–	–	–	–	–
CCC(C)Nc1nc2c(c(=O)n(C)c(=O)n2C)n1Cc1ccc(Cl)cc1 (stereo unspecified)	–	–	48	–	–	42
Cc1nc2c(N=Nc3ccccc3F)c(N)nn2c(N)c1C#N	·	–	–	–	–	43
Nc1nc2c(ncn2[C@@H]2O[C@H](CNCc3ccccc3)[C@@H](O)[C@H]2O)c(=O)[nH]1	·	–	–	·	·	–
Cc1nc(C(C)NC(=O)CCc2nnc(CCCc3ccccc3)o2)c(C)s1 (stereo unspecified)	–	–	–	–	–	–
COc1nn(-c2ccccc2)c(=O)c(Cl)c1Cl	–	–	–	-93	–	–
